Consider eight sequences from PMC7862700, “An all-to-all approach to the identification of sequence-specific readers for epigenetic DNA modifications on cytosine”.

Holding throughout (test): DAPPL (digital affinity profiling via proximity ligation, sequencing); 10 mM Tris-HCl pH 7.5, 50 mM NaCl, 1 mM DTT, 4% glycerol, room temperature, 30 min; GST-TFs on glutathione beads, 16-mer random dsDNA library, 0.1% formaldehyde crosslink after washing; high values mean tight binding
Holding throughout (conditions): protein: recombinant; tags: N-terminal GST; dsDNA, one strand shown

One assay addresses T1, ERF (Homo sapiens, UniProt P50548 1-548).
T1 sequence: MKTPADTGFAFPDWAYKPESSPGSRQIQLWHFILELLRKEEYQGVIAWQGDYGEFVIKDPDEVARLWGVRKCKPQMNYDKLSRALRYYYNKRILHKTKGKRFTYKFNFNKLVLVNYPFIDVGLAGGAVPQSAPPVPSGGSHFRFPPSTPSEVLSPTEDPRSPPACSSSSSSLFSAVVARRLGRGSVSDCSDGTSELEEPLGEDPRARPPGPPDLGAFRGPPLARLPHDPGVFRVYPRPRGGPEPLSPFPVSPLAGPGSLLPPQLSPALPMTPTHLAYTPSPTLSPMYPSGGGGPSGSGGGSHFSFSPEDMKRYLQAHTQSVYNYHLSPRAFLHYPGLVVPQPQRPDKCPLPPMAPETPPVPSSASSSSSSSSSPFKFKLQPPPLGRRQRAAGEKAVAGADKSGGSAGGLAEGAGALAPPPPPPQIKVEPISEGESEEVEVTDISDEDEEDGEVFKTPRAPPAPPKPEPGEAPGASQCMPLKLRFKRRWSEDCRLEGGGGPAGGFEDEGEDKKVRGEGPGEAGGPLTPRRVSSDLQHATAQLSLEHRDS
In short, it runs like this: (§1)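 Each value of binding signal is a hexamer's read frequency for a factor divided by the same hexamer's frequency in the tag-only sample. Barcoded, bead-captured GST fusions of human transcription factors made in yeast were pooled with that sample and incubated with 200 nmole of a random double-stranded 16-mer DNA library in Tris/NaCl/DTT/glycerol buffer at room temperature for 30 min. Washing, 0.1% formaldehyde crosslinking, proximity ligation, PCR and Illumina NextSeq500 sequencing followed.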

Another assay concerns the target T2, ETV3L (Homo sapiens, UniProt Q6ZN32 1-361).
T2 sequence: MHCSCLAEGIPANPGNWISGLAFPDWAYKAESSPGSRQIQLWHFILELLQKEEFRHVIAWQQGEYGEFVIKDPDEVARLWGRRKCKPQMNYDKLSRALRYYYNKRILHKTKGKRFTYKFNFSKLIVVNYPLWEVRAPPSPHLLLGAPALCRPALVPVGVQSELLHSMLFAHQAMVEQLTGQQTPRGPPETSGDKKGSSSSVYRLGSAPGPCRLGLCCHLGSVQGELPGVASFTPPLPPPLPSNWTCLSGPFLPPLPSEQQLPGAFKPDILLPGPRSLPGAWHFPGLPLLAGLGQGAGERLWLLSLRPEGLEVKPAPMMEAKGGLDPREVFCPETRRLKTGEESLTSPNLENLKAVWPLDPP
Summed up: as §1

The target of another assay is T3, ETS2 (Homo sapiens, UniProt P15036 1-469).
T3 sequence: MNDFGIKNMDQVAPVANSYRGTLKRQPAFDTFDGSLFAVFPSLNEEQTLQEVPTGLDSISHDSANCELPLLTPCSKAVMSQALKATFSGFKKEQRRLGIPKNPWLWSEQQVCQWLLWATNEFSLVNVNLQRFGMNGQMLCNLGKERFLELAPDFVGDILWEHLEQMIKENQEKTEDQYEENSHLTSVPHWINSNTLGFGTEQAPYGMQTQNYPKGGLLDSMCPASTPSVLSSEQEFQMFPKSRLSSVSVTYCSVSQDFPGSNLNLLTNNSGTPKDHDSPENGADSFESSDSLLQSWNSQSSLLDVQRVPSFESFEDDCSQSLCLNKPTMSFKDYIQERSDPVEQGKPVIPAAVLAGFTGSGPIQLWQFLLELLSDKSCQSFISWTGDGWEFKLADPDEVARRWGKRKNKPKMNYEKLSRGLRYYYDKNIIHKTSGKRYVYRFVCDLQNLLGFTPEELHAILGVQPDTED
Summed up: as §1

The next assay has as its target T4, SPDEF (Homo sapiens, UniProt O95238 1-335).
T4 sequence: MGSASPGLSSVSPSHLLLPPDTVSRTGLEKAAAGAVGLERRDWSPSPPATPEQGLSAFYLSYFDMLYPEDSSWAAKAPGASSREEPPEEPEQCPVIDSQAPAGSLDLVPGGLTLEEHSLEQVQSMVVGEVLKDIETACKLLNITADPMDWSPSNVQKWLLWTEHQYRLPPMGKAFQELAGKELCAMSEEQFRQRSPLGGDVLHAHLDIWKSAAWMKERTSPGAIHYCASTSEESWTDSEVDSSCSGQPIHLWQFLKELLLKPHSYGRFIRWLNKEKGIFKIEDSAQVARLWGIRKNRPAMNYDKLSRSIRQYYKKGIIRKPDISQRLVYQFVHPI
In short, it runs like this: as §1

The target in a further assay is T5, ETV3 (Homo sapiens, UniProt P41162-2 1-143).
T5 sequence: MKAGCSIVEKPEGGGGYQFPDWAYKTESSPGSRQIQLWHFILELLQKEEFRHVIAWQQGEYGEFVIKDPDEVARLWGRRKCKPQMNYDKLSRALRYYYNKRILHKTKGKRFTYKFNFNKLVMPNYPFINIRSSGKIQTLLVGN
Summed up: as §1

The next assay concerns the target ETV6 (Homo sapiens, UniProt P41212 1-452). In short, it runs like this: as §1
The next assay concerns the target T6, ELF5 (Homo sapiens, UniProt Q9UKW6-2 1-255).
T6 sequence: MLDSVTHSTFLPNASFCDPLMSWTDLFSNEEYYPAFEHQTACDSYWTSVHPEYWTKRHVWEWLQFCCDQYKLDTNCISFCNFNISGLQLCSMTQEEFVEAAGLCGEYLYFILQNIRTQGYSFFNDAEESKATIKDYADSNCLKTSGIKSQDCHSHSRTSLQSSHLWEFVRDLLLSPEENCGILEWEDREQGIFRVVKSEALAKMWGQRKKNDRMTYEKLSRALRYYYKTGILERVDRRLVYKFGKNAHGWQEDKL
Summed up:
as §1

In a further assay the target is T7, ETV7 (Homo sapiens, UniProt Q9Y603 1-341).
T7 sequence: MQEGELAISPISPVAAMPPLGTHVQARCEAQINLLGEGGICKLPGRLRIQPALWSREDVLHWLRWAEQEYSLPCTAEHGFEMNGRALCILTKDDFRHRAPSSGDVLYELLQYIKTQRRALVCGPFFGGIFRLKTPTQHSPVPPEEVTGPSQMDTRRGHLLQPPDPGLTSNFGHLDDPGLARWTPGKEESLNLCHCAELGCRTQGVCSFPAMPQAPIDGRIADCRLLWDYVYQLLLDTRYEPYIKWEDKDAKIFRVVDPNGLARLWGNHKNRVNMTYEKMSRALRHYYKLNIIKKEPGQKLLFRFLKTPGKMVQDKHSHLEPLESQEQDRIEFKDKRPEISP
In short, it runs like this: as §1

Chain of ETV6 (P41212 whole entry): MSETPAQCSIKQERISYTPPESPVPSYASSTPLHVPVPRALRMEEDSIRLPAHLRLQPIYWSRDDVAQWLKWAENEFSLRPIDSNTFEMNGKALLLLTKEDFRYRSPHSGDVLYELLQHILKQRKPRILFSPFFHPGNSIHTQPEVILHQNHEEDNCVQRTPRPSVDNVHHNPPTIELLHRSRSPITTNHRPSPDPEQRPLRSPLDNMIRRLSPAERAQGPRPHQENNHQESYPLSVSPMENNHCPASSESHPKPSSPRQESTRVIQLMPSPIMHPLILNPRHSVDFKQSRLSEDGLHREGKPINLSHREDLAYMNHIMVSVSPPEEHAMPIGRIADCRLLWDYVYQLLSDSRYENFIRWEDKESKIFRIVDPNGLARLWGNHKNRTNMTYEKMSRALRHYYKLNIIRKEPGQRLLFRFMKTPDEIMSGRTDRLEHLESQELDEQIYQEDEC

For TTTAGT, the binding signal in the assay with ERF was 1.03 fold enrichment (6-mer frequency, TF over GST control); in the assay with ETV3L it was 1.09 fold enrichment (6-mer frequency, TF over GST control); with ETS2, 1.04 fold enrichment (6-mer frequency, TF over GST control); with SPDEF it was 1.04 fold enrichment (6-mer frequency, TF over GST control); in the assay with ETV3 it was 1.11 fold enrichment (6-mer frequency, TF over GST control); with ETV6, 1.12 fold enrichment (6-mer frequency, TF over GST control).

For the sequence CGCCTA, the binding signal in the assay with ERF was 1.15 fold enrichment (6-mer frequency, TF over GST control); with ETV3L it was 1.25 fold enrichment (6-mer frequency, TF over GST control); with ETS2, 1.19 fold enrichment (6-mer frequency, TF over GST control); with SPDEF, 1.15 fold enrichment (6-mer frequency, TF over GST control); in the assay with ELF5, 1.18 fold enrichment (6-mer frequency, TF over GST control); in the assay with ETV3, 1.2 fold enrichment (6-mer frequency, TF over GST control). Also, in the assay with ETV6, the binding signal is 1.14 fold enrichment (6-mer frequency, TF over GST control).

On to TGTGGA, for which the binding signal in the assay with ERF is 1.15 fold enrichment (6-mer frequency, TF over GST control); with ETV3L, 1.17 fold enrichment (6-mer frequency, TF over GST control); with ETS2 it was 1.02 fold enrichment (6-mer frequency, TF over GST control); with SPDEF, 1.1 fold enrichment (6-mer frequency, TF over GST control); with ELF5, 1.02 fold enrichment (6-mer frequency, TF over GST control); with ETV3, 1.02 fold enrichment (6-mer frequency, TF over GST control). The binding signal with ETV6 was 1.07 fold enrichment (6-mer frequency, TF over GST control).

For the sequence TTGCGT, the binding signal with ERF is 1.21 fold enrichment (6-mer frequency, TF over GST control); with ETV3L, 1.03 fold enrichment (6-mer frequency, TF over GST control); in the assay with ETS2, 1.08 fold enrichment (6-mer frequency, TF over GST control); in the assay with SPDEF, 1.03 fold enrichment (6-mer frequency, TF over GST control); in the assay with ELF5, 1.03 fold enrichment (6-mer frequency, TF over GST control); with ETV3, 1.03 fold enrichment (6-mer frequency, TF over GST control). The binding signal in the assay with ETV6 was 1.13 fold enrichment (6-mer frequency, TF over GST control).

With GTTATC, the binding signal was 1.06 fold enrichment (6-mer frequency, TF over GST control) with ERF; 1.07 fold enrichment (6-mer frequency, TF over GST control) in the assay with ETV3L; 1.14 fold enrichment (6-mer frequency, TF over GST control) with ETS2; 1.11 fold enrichment (6-mer frequency, TF over GST control) in the assay with SPDEF; 1.14 fold enrichment (6-mer frequency, TF over GST control) in the assay with ELF5; 1.07 fold enrichment (6-mer frequency, TF over GST control) with ETV3. Moreover, the binding signal in the assay with ETV6 was 1.1 fold enrichment (6-mer frequency, TF over GST control).

In the case of CTCGGT, the binding signal with ERF was 1.14 fold enrichment (6-mer frequency, TF over GST control); with ETV3L, 1.12 fold enrichment (6-mer frequency, TF over GST control); with ETS2 it was 1.11 fold enrichment (6-mer frequency, TF over GST control); in the assay with SPDEF, 1.02 fold enrichment (6-mer frequency, TF over GST control); with ETV7, 1.05 fold enrichment (6-mer frequency, TF over GST control); with ETV6, 1.08 fold enrichment (6-mer frequency, TF over GST control).

For GATCCC, the binding signal was 1.3 fold enrichment (6-mer frequency, TF over GST control) in the assay with ERF; 1.2 fold enrichment (6-mer frequency, TF over GST control) with ETV3L; 1.11 fold enrichment (6-mer frequency, TF over GST control) in the assay with ETS2; 1.27 fold enrichment (6-mer frequency, TF over GST control) in the assay with SPDEF; 1.1 fold enrichment (6-mer frequency, TF over GST control) with ELF5; 1.11 fold enrichment (6-mer frequency, TF over GST control) with ETV3. In the assay with ETV6, the binding signal was 1.12 fold enrichment (6-mer frequency, TF over GST control).

Take CAACCA: the binding signal with ERF was 1.14 fold enrichment (6-mer frequency, TF over GST control); with ETV3L, 1.05 fold enrichment (6-mer frequency, TF over GST control); with ETS2 it was 1.1 fold enrichment (6-mer frequency, TF over GST control); in the assay with SPDEF, 1.09 fold enrichment (6-mer frequency, TF over GST control); in the assay with ETV7, 1.04 fold enrichment (6-mer frequency, TF over GST control); with ETV3, 1.1 fold enrichment (6-mer frequency, TF over GST control). The binding signal with ETV6 was 1.03 fold enrichment (6-mer frequency, TF over GST control).
